# Laboratory results as given in PubChem BioAssay AID463173 (ICCB-Longwood Screening Facility, Harvard Medical School, 2010).
# The campaign covered roughly 52,000 compounds. About 4,300 (8.3%) were called active. What follows is part of a selection rich in actives, with near analogues and random picks from the rest. A number with no mark means an inactive call. Rule as the data show it: active = survival mostly below about 52% (no sharp cut-off); inactive = mostly above about 56%.
# Test system: DeltatarO mutant
# Assay: S. aureus survival, RN4220 and DeltatarO strains – OD600, teichoic acid synthesis inhibitors, primary screen (AID 463173)
# Conditions: S. aureus RN4220 wild type/DeltatarO growth, OD600, 18 h, hits give low values, screened at 18.75 µg/mL (by protocol)
row,SMILES,survival
1,CCc1ccc(OCC(=O)Nc2c(C(=O)c3ccc(Br)cc3)oc3ccccc23)cc1,85%
2,Cc1ccccc1NC(=O)c1oc2c(c1C)-c1nn(Cc3cccc(Cl)c3)cc1CC2,35% (active)
3,Cn1c(=O)cc(SCC(=O)NCCc2ccc(Cl)cc2)c2cc(Cl)ccc21,75%
4,COc1ccc(Cl)cc1C1CC(=O)Nc2cc3c(cc21)OCCO3 (centres undefined),102%
5,Cc1ccc(-n2ncc3c(N4CCCCCC4)ncnc32)cc1Cl,102%
6,COC(=O)c1cc2oc3ccccc3c2n1Cc1ccc(Cl)cc1,76%
7,COc1ccc2oc(=O)cc(CN3CCN(c4ccccc4OC)CC3)c2c1,77%
8,Cc1cc(C)cc(OCCCn2c(CCNC(=O)C3CCCCC3)nc3ccccc32)c1,35%
9,CC(C)Oc1ccc(CNC(=O)CCCn2c(=O)c3cccn3c3ccccc32)cc1,45% (active)
10,Cc1oc(CSCCSCc2cc(C(=O)O)c(C)o2)cc1C(=O)O,94%
11,CCN(C(=O)C1CCN(S(=O)(=O)c2ccc3c(c2)CCCN3C(C)=O)CC1)c1cccc(C)c1,88%
12,COc1cccc2cc(C(=O)N3CCCCC3)c(=O)oc12,85%
13,Cc1ccc(Cl)cc1Nc1nn2c(=O)c3ccc(C(=O)NC4CCC(C)CC4)cc3nc2s1 (centres undefined),100%
14,COc1cc(C2c3c(-c4cc(C)ccc4O)n[nH]c3C(=O)N2Cc2ccco2)cc(OC)c1OC (centres undefined),66%
15,CC1CCC(Nc2nnnn2-c2ccccc2)CC1 (centres undefined),87%
16,Cc1cccc(NC(=O)CS(=O)(=O)c2nc(-c3ccccc3)cn2-c2cccc(Cl)c2)c1C,63%
17,Cc1cccc(C(=O)Nc2sc3c(c2C(=O)NCc2ccco2)CCCC3)c1,83%
18,COc1ccc(-c2[nH]c(-c3ccc(O)cc3)nc2-c2ccccc2)cc1,3% (active)
19,Fc1cccc(CSc2nc(NCCc3ccccc3)c3ccccc3n2)c1,20% (active)
20,O=C(CN1C(=O)COc2ccc(S(=O)(=O)Nc3ccccc3)cc21)Nc1cccc(Cl)c1,96%
21,Cc1ccc(N2CCN(Cc3nnc(-c4ccccc4F)o3)CC2)c(C)c1,22% (active)
22,Cc1c(NC(=O)C(C)(C)Oc2ccc(Cl)cc2)cccc1-c1nc2ccccc2o1,2% (active)
23,O=C(COc1ccc(Cl)cc1)Nc1ccc(C(=O)OCc2cc(=O)n3ccsc3n2)cc1,88%
24,Cc1ccc(Cn2ccnc2SCC(=O)Nc2nnc(C)s2)cc1,55%
25,Cc1cccc(-c2nc(CCNC(=O)Cc3ccc(F)cc3)cs2)c1,55%

row,SMILES,survival
1,CCOc1ccc(C(=O)/C=C/c2cn(CC(O)CN3CCc4ccccc43)c3ccccc23)cc1 (centres undefined),56%
2,FC(F)(F)c1cccc(-c2nnn3c2nc(NC2CCCCC2)c2ccccc23)c1,13% (active)
3,CCOc1ccccc1CNC(=O)CSc1nnc(C)c2c(C)n(-c3ccccc3)nc12,83%
4,c1ccc2c(NC3CCCC3)nc(N3CCNCC3)nc2c1,26%
5,CSc1ccc(CNC(=O)CCn2c(=O)c3cccn3c3ccc(F)cc32)cc1,59%
6,CCOc1c(Br)cc(C2CC(=O)Nc3cc4c(cc32)OCO4)cc1OC (centres undefined),127%
7,Cc1cccc(NC(=O)CN(C)S(=O)(=O)c2cnc[nH]2)c1C,97%
8,Cc1cc(OCC(=O)Nc2sc3c(c2C#N)CCC(C)C3)ccc1Cl (centres undefined),78%
9,COc1ccc(CNC(=O)c2c3c(nc4ccccc24)C(=O)N(C2CCCCC2)C3)cc1,83%
10,COc1ccccc1N1CCN(S(=O)(=O)c2ccc(-c3cnc(C4CC4)o3)cc2)CC1,113%
11,COc1ccc(-c2noc(-c3ccc(N4CCCCC4)c([N+](=O)[O-])c3)n2)cc1,37% (active)
12,Cc1ccc(NC(=O)CSc2ccc(-c3sc(-c4ccccc4)nc3C)nn2)cc1F,25% (active)
13,CCCc1c(C)c2ccc(O)c(CN3CCN(c4ccc(F)cc4)CC3)c2oc1=O,52%
14,CCc1nc2nc(C)cc(Nc3ccc(Br)cc3F)n2n1,128%
15,CC1CC(C)CN(C(=O)c2ccc(Cl)cc2)C1 (centres undefined),96%
16,CC1(c2ccccc2)OC(=O)C(C#N)C12CCCCC2 (centres undefined),103%
17,CC(NC(=O)c1ccc(NC(=O)c2nsc3ccccc23)cc1)c1ccccc1 (centres undefined),84%
18,CC(=O)N1CCC(N(Cc2ccc(C)o2)C(=O)Nc2cccc(C(F)(F)F)c2)CC1,91%
19,Cc1cc(C)c(Cn2c(CCNC(=O)c3ccco3)nc3ccccc32)c(C)c1,59%
20,Cc1ccc(C)c(N2CCN(CCCNC(=O)c3ccc4nc(N5CCC(C)CC5)sc4c3)CC2)c1,4% (active)
21,Cc1cc(C)c2c(=O)cc(C(=O)NCCc3ccc(S(N)(=O)=O)cc3)oc2c1,61%
22,Cc1ccc(Cl)cc1N1CCN(c2ncnc3onc(-c4ccc(F)cc4)c23)CC1,97%
23,COc1ccc(CNC(=O)C2CCN(c3nnc(-n4c(C)ccc4C)s3)CC2)c(OC)c1,87%
24,CCOC(=O)CSc1nc2ccccc2c(=O)n1-c1ccc(C(=O)NCCOC)cc1,96%
25,CCSc1nc2ccc(N)cc2s1,108%

row,SMILES,survival
1,COc1cccc(Nc2cc(-c3ccccc3)nc(C)n2)c1,37% (active)
2,CNC(=O)c1cnc2sc(N3CCC(C)CC3)nn2c1=O,78%
3,Cc1ccc2c(c1)c(=O)c(C(=O)c1ccc3c(c1)OCO3)cn2Cc1cccc(F)c1,66%
4,CN(C)c1ccc(-c2nnc(SCC3CCCO3)n2C)cc1 (centres undefined),82%
5,O=C(CCC1N=C2c3ccccc3N=C(SCc3cccc(Cl)c3)N2C1=O)NCCc1ccccc1 (centres undefined),63%
6,COc1ccc(-c2noc(-c3ccc(NC4CCCC4)c([N+](=O)[O-])c3)n2)cc1OC,55%
7,O=c1c2sccc2n(Cc2cc(=O)n3ccccc3n2)c(=O)n1-c1cc(F)ccc1F,69%
8,O=C(CSc1cn(CC(=O)N2CCCCC2)c2ccccc12)NCc1ccccc1,87%
9,CCCCn1c(NCc2ccc(OC)cc2O)nc2ccccc21,66%
10,Cc1ccc(NC(=O)C2CCCN2S(=O)(=O)c2ccc3c(c2)n(C)c(=O)c(=O)n3C)cc1 (centres undefined),87%
11,COc1ccc(OCC2c3cc(OC)c(OC)cc3CCN2C(=O)c2ccc(F)cc2)cc1 (centres undefined),94%
12,CCCS(=O)(=O)NCCc1sc2nc(-c3ccc(F)cc3)nn2c1C,76%
13,COc1ccc(CCNc2nc(-c3ccc(Cl)cc3)cc(C(F)(F)F)n2)cc1OC,8% (active)
14,Cc1nc2c(-c3ccccc3)c(C)nn2c(C)c1CCC(=O)NCc1cccc(Cl)c1,109%
15,CC(=O)N1CCCc2cc(S(=O)(=O)N3CCC(N(C)C(C)C)CC3)ccc21,94%
16,O=C(COc1ccc(Cl)cc1)Nc1nnc2n1CCS2,124%
17,CCCCn1cnc2cc(NC(=O)c3cc(OC)c(OC)c(OC)c3)ccc21,66%
18,O=C(Nc1ccccc1C(F)(F)F)C1CCN(S(=O)(=O)Cc2ccccc2)CC1,75%
19,O=C(c1ccco1)N1CCN(C(c2ccccc2)c2nnnn2Cc2ccccc2)CC1 (centres undefined),88%
20,COc1cc(C(CC(=O)NCCC(C)C)N2Cc3ccccc3C2=O)cc(OC)c1OC (centres undefined),94%
21,Fc1ccccc1N1CCN(c2ncc3c(n2)CCN(Cc2ccc(Br)s2)C3)CC1,66%
22,CCOC(=O)c1cc2c(=O)n3ccccc3nc2n(Cc2ccco2)c1=NC(=O)c1cccc(F)c1,17% (active)
23,CCc1cccc(NC(=O)Cn2nc(CC)n3c(cc4cc(C)ccc43)c2=O)c1,56%
24,O=S(=O)(c1ccc(Cl)cc1)c1nnn2c1nc(NCc1ccc3c(c1)OCO3)c1sccc12,69%
25,Cn1c(=O)c2c(-c3ccccc3Br)n(Cc3ccccc3)cc2n(C)c1=O,88%

row,SMILES,survival
1,O=C(Oc1ccc(F)cc1)c1nc(SCc2ccc(F)cc2)ncc1Cl,79%
2,c1ccc(Cn2nnnc2C(c2cccs2)N(Cc2cccnc2)Cc2ccco2)cc1 (centres undefined),64%
3,CCCN1C(=O)C(Cc2nc3ccccc3c(=O)n2CC)c2ccccc21 (centres undefined),84%
4,CN(C(=O)CSc1nc2ccccc2n1CC(=O)NCc1ccc(F)cc1)c1ccc(F)cc1,128%
5,COc1cccc(-n2c(C)nc3cc(C(=O)O)ccc32)c1,177%
6,COc1ccc(NC(=O)c2ccco2)cc1NC(=O)c1c(OC)cccc1OC,51%
7,CC1CCN(S(=O)(=O)c2ccc(N3CCCCS3(=O)=O)cc2)CC1,71%
8,CCOc1ccc(S(=O)(=O)N(CC(=O)NCCc2ccc(OC)cc2)c2ccccc2)cc1,92%
9,CCOc1ccc(NC(=O)c2cnn3c2NC(c2cccc(OC)c2)=CC3c2ccccc2)cc1 (centres undefined),49%
10,COCCCNC(=O)CSc1nc2cc3c(cc2c(=O)n1CCCCCC(=O)NCc1ccc(OC)cc1)OCO3,6% (active)
11,CC(=O)c1cccc(Nc2nc(-c3cccc(C)c3)nc3ccccc23)c1,4% (active)
12,COc1ccccc1CC(NC(C)=O)C(=O)N1CCN(C(=O)c2cccs2)CC1 (centres undefined),97%
13,COc1c(C)cc(S(=O)(=O)Nc2cccc(-c3ccc(N4CCOCC4)nn3)c2)c(C)c1C,91%
14,COC(=O)c1c(N)n(-c2cc(Cl)cc(Cl)c2)c2nc3ccccc3nc12,44% (active)
15,Cc1n[nH]c(=S)n1CC1CCCO1 (centres undefined),77%
16,CN(C)c1ccc(CNC(=O)c2ccccc2NC(=O)c2nsc3ccccc23)cc1,73%
17,Cc1ccc(C)c(CSc2ccc3nnc(CCNS(=O)(=O)c4ccccc4)n3n2)c1,75%
18,O=S(=O)(c1ccccc1)N1CCC(n2cnc3ccccc32)CC1,78%
19,S=c1nc(Cc2cccs2)[nH]c2ccccc12,100%
20,Cc1ccccc1-c1nc(CS(=O)(=O)CC(=O)Nc2c(C)cccc2C)c(C)o1,92%
21,CCOCCCNC(=O)C1CCCN(Cc2nc(-c3ccc(CC)cc3)oc2C)C1 (centres undefined),76%
22,COc1ccc(-c2nc3ccccc3o2)cc1NC(=O)Cc1ccc(Cl)cc1,54%
23,Cc1nn(C(C)C(=O)Nc2ccc(C(C)C)cc2)c(=O)c2c1sc1ccccc12 (centres undefined),58% (active)
24,CCOc1ccc(N2CC(c3nc4ccccc4n3CCOc3ccccc3)CC2=O)cc1 (centres undefined),33% (active)
